Data as given in PubChem BioAssay.
Calls of active or inactive are those of the source.

Key:
[1] = system: Plasmodium falciparum Sir2 (PF13_0152, Sir2A); assay: Plasmodium falciparum Sir2A binding compounds – biochemical, small-molecule microarray, 635 nm fluorescence, primary screen (AID 1098); conditions: fluorescence 635 nm, higher = more signal;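 note: score merges spot fluorescence intensity with its signal-to-noise ratio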
[2] = probe aDKK1 binding to arrayed compounds – biochemical, biotinylated probe, 635/667 nm fluorescence, primary screen (AID 1099); conditions: small-molecule microarray, higher = more signal;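 note: score merges 667nm spot fluorescence with signal to noise across triplicate slides; reference of the scale not given here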
[3] = probe aCHRDL2 binding to arrayed compounds – biochemical, biotinylated probe, 635/667 nm fluorescence, primary screen (AID 1100); conditions: small-molecule microarray, higher = more signal
[4] = change in splice reporter luminescence, either direction, cell-based, HEK293, spliceosome inhibition project, primary screen (AID 1101); conditions: HEK293 splicing luciferase reporter, 24 h, higher = more signal, called active from +8 up or from −8 down;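 note: HEK293 cells carrying a splicing-competent luciferase reporter gene; test concentration not given here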
[5] = target: Fibroblast growth factor 10 (Homo sapiens) (UniProt O15520); assay: compounds binding fibroblast growth factor 10 – biochemical, small-molecule microarray, 635 nm fluorescence, primary screen (AID 1102); conditions: FGF10 binding, fluorescence 635 nm, higher = more signal
[6] = system: glycogen synthase kinase-3 (GSK3A per assay name; protocol says GSK3B); assay: compounds binding glycogen synthase kinase-3 – biochemical, small-molecule microarray, 635 nm fluorescence, GSK3A, primary screen (AID 1103); conditions: fluorescence 635 nm, higher = more signal; note: the record names both GSK3A and GSK3B
[7] = target: Epidermal growth factor receptor (Homo sapiens) (UniProt P00533); assay: compounds binding epidermal growth factor receptor – biochemical, small-molecule microarray, 635 nm fluorescence, primary screen (AID 1104); conditions: EGFR binding, higher = more signal;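 note: score merges 667 nm emission intensity with spot signal to noise over triplicate slides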
[8] = target: Follistatin-related protein 3 (Homo sapiens) (UniProt O95633); assay: compounds binding follistatin-related protein 3 – biochemical, small-molecule microarray, 635 nm fluorescence, primary screen (AID 1105); conditions: FSTL3 binding, higher = more signal;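 note: score merges emission near 667 nm and signal to noise per printed spot across three slides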
[9] = target: Dickkopf-related protein 1 (Homo sapiens) (UniProt O94907); assay: small molecules binding DKK1 protein – biochemical, small-molecule microarray, 635 nm fluorescence scan, primary screen (AID 1106); conditions: higher = more signal;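 note: score merges emission near 667 nm with signal to noise over three replicate slides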
[10] = system: Inhibin beta A chain (activin A); assay: small molecules binding activin A – biochemical, small-molecule microarray, 635 nm fluorescence scan, primary screen (AID 1107); conditions: INHBA, higher = more signal;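 note: mouse activin A protein probed at 4.33 µg/mL on printed slides; score merges bound-protein fluorescence near 667 nm with spot signal-to-noise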

Fibroblast growth factor 10 (Homo sapiens), sequence (O15520 whole entry, looked up): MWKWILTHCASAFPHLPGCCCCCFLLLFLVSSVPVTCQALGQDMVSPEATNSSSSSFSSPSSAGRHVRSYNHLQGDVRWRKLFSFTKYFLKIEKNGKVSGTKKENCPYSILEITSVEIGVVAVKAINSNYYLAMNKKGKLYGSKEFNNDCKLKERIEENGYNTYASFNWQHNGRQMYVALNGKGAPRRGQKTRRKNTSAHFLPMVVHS
Epidermal growth factor receptor (Homo sapiens), sequence (P00533 whole entry, looked up): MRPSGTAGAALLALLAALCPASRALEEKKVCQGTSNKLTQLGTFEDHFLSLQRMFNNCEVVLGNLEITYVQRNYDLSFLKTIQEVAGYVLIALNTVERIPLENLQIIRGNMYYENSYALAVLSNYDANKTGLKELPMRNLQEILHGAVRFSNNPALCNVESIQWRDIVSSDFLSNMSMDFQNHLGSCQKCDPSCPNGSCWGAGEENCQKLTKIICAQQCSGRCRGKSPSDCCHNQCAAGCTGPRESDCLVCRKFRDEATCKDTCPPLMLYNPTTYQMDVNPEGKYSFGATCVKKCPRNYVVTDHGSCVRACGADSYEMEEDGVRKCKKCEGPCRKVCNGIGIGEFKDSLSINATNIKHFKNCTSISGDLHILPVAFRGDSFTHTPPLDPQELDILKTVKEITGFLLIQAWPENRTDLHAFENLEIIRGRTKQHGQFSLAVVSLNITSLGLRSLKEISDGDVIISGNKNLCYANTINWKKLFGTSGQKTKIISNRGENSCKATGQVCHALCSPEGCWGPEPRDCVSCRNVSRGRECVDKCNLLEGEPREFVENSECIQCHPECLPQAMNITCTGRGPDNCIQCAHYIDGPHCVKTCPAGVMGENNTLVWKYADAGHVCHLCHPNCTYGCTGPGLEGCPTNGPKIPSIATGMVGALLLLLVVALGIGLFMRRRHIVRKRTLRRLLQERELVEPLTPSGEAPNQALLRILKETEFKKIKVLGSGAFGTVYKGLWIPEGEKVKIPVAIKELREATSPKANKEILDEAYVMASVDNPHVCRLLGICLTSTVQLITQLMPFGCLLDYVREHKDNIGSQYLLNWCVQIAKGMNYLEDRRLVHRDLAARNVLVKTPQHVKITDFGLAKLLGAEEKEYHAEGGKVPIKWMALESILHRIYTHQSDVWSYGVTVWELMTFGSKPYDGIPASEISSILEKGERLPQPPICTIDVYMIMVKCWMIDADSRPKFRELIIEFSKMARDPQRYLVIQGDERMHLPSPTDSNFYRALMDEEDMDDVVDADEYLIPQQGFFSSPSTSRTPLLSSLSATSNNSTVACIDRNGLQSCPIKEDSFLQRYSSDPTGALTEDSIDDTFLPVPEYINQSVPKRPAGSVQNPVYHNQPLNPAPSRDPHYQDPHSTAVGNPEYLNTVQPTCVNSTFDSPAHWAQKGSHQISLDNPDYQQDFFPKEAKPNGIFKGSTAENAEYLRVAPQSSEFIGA
Follistatin-related protein 3 (Homo sapiens), sequence (O95633 whole entry, looked up): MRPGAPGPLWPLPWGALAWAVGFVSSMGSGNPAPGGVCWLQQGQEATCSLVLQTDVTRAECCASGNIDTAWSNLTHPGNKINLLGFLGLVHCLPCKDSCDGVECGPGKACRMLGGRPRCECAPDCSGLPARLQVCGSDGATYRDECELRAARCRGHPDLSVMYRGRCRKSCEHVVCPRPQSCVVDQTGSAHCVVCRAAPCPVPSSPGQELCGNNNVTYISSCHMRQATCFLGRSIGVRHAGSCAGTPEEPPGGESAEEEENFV
Dickkopf-related protein 1 (Homo sapiens), sequence (O94907 whole entry, looked up): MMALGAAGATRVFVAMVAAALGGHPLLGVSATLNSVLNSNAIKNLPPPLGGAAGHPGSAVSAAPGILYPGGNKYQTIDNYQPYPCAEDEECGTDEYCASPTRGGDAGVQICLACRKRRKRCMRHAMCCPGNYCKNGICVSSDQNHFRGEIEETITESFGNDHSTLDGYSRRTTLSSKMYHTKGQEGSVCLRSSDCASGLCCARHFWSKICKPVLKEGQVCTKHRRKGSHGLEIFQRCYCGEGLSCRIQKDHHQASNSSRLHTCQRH

SMILES | composite z-score [1] | composite z-score [2] | composite z-score [3] | z-score [4] | composite z-score [5] | composite z-score [6] | composite z-score [7] | composite z-score [8] | composite z-score [9] | composite z-score [10]
CCC(CC)C(O)C1C=CC2C(=O)N(c3ccccc3)C(=O)C2N1Nc1ccccc1 (stereo not given) | 1.52 | 1.29 | 1.15 | -0.326 (inactive) | 0.988 | 1.21 | 0.452 | 1.38 | 0.0269 | 0.555
NCCCCCNC(=O)[C@H]1C[C@H]2C(=O)N3CCC[C@H]3C(=O)N2[C@H]1c1ccc(O)cc1 | 0.94 | 1.63 | 0.684 | -0.391 (inactive) | 1.01 | 1.28 | 0.781 | 1.34 | 1.24 | 1.12
[N-]=[N+]=Nc1ccccc1[C@H]1OC(c2ccc(OCCCO)cc2)=N[C@@]1(Cc1ccccc1)C(=O)N1CCOCC1 | 1.43 | 1.14 | 1.08 | 0.439 (inactive) | 1.31 | 0.921 | 0.73 | 1.07 | 0.477 | 1.11
C[C@H]1C2[C@H](Cc3ccccc3)NC(=O)[C@]23C(=O)NCC(=O)N2CCC[C@H]2C(=O)NC/C=C/CCC/C=C/C3[C@@H]2O[C@]12C (stereo not given in full) | 0.38 | -0.398 | -0.269 | -0.0803 (inactive) | -0.568 | -1.26 | -0.681 | -0.618 | -0.233 | 1.55
COC(=O)C(CC#Cc1ccc2c(c1)[C@]1(C(=O)N2)[C@H](c2ccccc2OCCO)N2[C@H](c3ccccc3)[C@H](c3ccccc3)OC(=O)[C@H]2[C@@H]1C(N)=O)C(=O)OC | 1.54 | 1.45 | 0.862 | -3.57 (inactive) | 0.376 | 1 | 0.241 | 0.412 | -0.221 | 0.693
CC(=O)n1cc(C(O)C2C=CC3C(=O)NC(=O)C3N2Nc2ccccn2)c2ccccc21 (stereo not given) | 0.452 | -0.0908 | 0.0413 | 2.28 (inactive) | 0.168 | 0.0973 | 0.523 | 0.225 | 0.339 | 0.709
O=C1O[C@@H](c2ccccc2)[C@@H](c2ccccc2)N2[C@@H](c3ccc(OCCO)cc3)[C@]3(C(=O)Nc4ccc(C#CCCO)cc43)[C@@H](C(=O)NC[C@H](O)c3ccccc3)[C@H]12 | 1.51 | 0.312 | 0.333 | -0.6 (inactive) | 0.84 | 0.905 | 0.94 | 0.956 | 0.687 | 0.73
O=C(NC1CC1)[C@@H]1c2ccccc2C(=O)N(Cc2cc(F)cc(C(F)(F)F)c2)[C@H]1c1ccc(CO)cc1 | 1.62 | -0.284 | 0.447 | 0.191 (inactive) | -0.216 | 0.296 | -1.18 | -0.317 | -0.666 | -0.142
